The target in assay [1] is Thyrotropin receptor (Homo sapiens) (UniProt P16473). Kind of assay: qHTS assay to identify small molecule agonists of the thyroid stimulating hormone receptor (TSHR) signaling pathway (AID 1224843; calls by dose curve; also: nearly all actives have a fitted effect of over 45% in size). In short, it runs like this: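 Steps: seed 800 TSHR-HEK293 cells per well; add test compound and hold 30 min at ambient temperature; dispense cAMP-d2 then anti-cAMP cryptate; incubate 1 h at ambient; measure fluorescence intensity.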
Thyrotropin receptor (Homo sapiens), sequence (P16473 whole entry, looked up): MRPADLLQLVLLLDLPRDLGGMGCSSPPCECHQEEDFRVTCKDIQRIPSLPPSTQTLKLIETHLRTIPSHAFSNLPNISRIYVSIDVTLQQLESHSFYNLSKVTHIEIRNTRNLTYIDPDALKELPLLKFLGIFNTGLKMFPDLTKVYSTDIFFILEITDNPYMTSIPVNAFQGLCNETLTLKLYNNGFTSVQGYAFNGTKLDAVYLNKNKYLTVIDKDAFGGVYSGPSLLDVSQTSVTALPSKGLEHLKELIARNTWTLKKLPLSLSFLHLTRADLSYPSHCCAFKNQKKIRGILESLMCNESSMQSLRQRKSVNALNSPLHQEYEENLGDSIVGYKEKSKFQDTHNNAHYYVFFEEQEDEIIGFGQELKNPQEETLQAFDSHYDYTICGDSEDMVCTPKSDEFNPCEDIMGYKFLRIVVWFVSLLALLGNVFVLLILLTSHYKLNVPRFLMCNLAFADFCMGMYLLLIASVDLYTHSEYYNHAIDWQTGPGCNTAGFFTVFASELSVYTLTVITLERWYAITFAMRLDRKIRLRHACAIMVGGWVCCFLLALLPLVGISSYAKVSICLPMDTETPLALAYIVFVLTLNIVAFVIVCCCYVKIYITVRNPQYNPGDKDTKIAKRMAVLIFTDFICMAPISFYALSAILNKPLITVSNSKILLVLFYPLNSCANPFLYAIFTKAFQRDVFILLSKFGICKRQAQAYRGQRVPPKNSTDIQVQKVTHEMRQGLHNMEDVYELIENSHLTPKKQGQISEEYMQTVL

The nature of assay [2]: qHTS assay to identify small molecule agonists of the hypoxia (HIF-1) signaling pathway - cell viability counter screen (AID 1224844; calls by dose curve; also: nearly all actives have a fitted effect of over 50% in size; also: potency is read from the fitted curve at half-maximal effect). In outline:
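HRE-bla ME-180 cells in medium with 0.5% dialyzed FBS were preincubated 5 hrs at 37C, exposed to compounds for 17 hrs, then viability was read as CellTiter-Glo luminescence after 30 min at room temperature, in the reporter wells.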
On the technique in general: In qHTS, concentration-response curves come from the screen itself.

Assay [3] can be described thus: qHTS assay to identify small molecule agonists of H2AX - cell viability counter screen (AID 1224847; calls by dose curve; also: nearly all actives have a fitted effect of over 30% in size; also: potency is read from the fitted curve at half-maximal effect). In short, it runs like this:
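After overnight plating of 1000 CHO-K1 cells per well, a 15-concentration compound series was applied for 3 hr at 37C. Luminescence from CellTiter-Glo, read following 30 min at room temperature, reflected cell viability.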

Assay [4] can be described thus: qHTS RealTime-Glo MT Cell Viability Assay in HepG2 cells - 24 hour (AID 1224867). Also: nearly all actives have a fitted effect of over 50% in size. Also: potency is read from the fitted curve at half-maximal effect. In short, it runs like this: (§1)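 HepG2 cells (600/well) were dispensed with RealTime-Glo reagents, incubated 5 h at 37 °C, then treated with compounds in DMSO for up to 40 h. Nonlytic NanoLuc luminescence reflecting viable cells was read at each stated time point.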
A short description of assay [5]: qHTS RealTime-Glo MT Cell Viability Assay in HEK293 cells - 32 hour (AID 1224868). Also: nearly all actives have a fitted effect of over 50% in size. Also: potency is read from the fitted curve at half-maximal effect. In outline:
(§2)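 HEK293 cells seeded with NanoLuc/prosubstrate reagent, rested 5 h at 37 C, then dosed and kept at 37 C up to 40 h. Nonlytic real-time luminescence from viable cells read at 0, 8, 16, 24, 32 and 40 h.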

Assay [6] can be described thus: A CellTox Green Cytotoxicity Assay to monitor cytotoxicity in HEK293 cells - 0 hour (AID 1224869). Also: nearly all actives have a fitted effect of over 50% in size. In short, it runs like this:
(§3)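 HEK293 cells premixed with CellTox Green dye were seeded at 600 cells/well and left 5 h at 37 C/5% CO2 before pin transfer of 23 nL compound in DMSO. Fluorescence from dye bound to dead-cell DNA was read during 40 h treatment.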

A short description of assay [7]: qHTS RealTime-Glo MT Cell Viability Assay in HepG2 cells - 40 hour (AID 1224870). Also: nearly all actives have a fitted effect of over 50% in size. Also: potency is read from the fitted curve at half-maximal effect. In outline:
(§4)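 HepG2 cells (600/well) mixed with RealTime-Glo MT reagent, settled 5 h at 37 C/5% CO2 before compound addition. Nonlytic NanoLuc luminescence from viable-cell prosubstrate reduction read repeatedly during 40 h treatment at 37 C.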

Assay [8] can be described thus: A CellTox Green Cytotoxicity Assay to monitor cytotoxicity in HEK293 cells - 40 hour (AID 1224871). Also: nearly all actives have a fitted effect of over 45% in size. Also: potency is read from the fitted curve at half-maximal effect. In outline:
as §3

Assay [9] can be described thus: qHTS RealTime-Glo MT Cell Viability Assay in HEK293 cells - 16 hour (AID 1224872). Also: nearly all actives have a fitted effect of over 50% in size. Also: potency is read from the fitted curve at half-maximal effect. In outline:
as §2

A short description of assay [10]: qHTS RealTime-Glo MT Cell Viability Assay in HepG2 cells - 8 hour (AID 1224873). Also: nearly all actives have a fitted effect of over 55% in size. Also: potency is read from the fitted curve at half-maximal effect. In short, it runs like this: as §4
Assay [11] in a line: qHTS RealTime-Glo MT Cell Viability Assay in HEK293 cells - 40 hour (AID 1224874). Also: nearly all actives have a fitted effect of over 50% in size. Also: potency is read from the fitted curve at half-maximal effect. The settings on record: RealTime-Glo luminescence; max response: stronger effect = lower value. In outline: (§5)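 HEK293 cells mixed with RealTime-Glo reagents (NanoLuc plus cell-permeant prosubstrate) at 600 cells/well, preincubated 5 h at 37 C/5% CO2, then given 23 nL compound in DMSO. Nonlytic luminescence from viable cells was read at 0, 8, 16, 24, 32 and 40 h.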

The nature of assay [12]: A CellTox Green Cytotoxicity Assay to monitor cytotoxicity in HEK293 cells - 24 hour (AID 1224875). Also: nearly all actives have a fitted effect of over 45% in size. Also: potency is read from the fitted curve at half-maximal effect. In outline: as §3
Assay [13] can be described thus: A CellTox Green Cytotoxicity Assay to monitor cytotoxicity in HepG2 cells - 16 hour (AID 1224876). Also: nearly all actives have a fitted effect of over 45% in size. Also: potency is read from the fitted curve at half-maximal effect. In outline: (§6)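 HepG2 cells were seeded together with the CellTox Green dye at 600 cells/well, left 5 h at 37 C/5% CO2, then given compounds in DMSO. Fluorescence from dye bound to dead-cell DNA was read repeatedly over 40 h of treatment at 37 C.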
The nature of assay [14]: qHTS RealTime-Glo MT Cell Viability Assay in HepG2 cells - 32 hour (AID 1224877). Also: nearly all actives have a fitted effect of over 55% in size. In short, it runs like this:
as §1

Assay [15] is described as follows: A CellTox Green Cytotoxicity Assay to monitor cytotoxicity in HepG2 cells - 24 hour (AID 1224878). Also: nearly all actives have a fitted effect of over 45% in size. Also: potency is read from the fitted curve at half-maximal effect. In short, it runs like this:
as §6

A short description of assay [16]: A CellTox Green Cytotoxicity Assay to monitor cytotoxicity in HepG2 cells - 40 hour (AID 1224879). Also: nearly all actives have a fitted effect of over 40% in size. Also: potency is read from the fitted curve at half-maximal effect. In outline:
as §6

Assay [17] is described as follows: qHTS RealTime-Glo MT Cell Viability Assay in HEK293 cells - 0 hour (AID 1224880). In short, it runs like this: as §5
The nature of assay [18]: qHTS assay to identify small molecule agonists of H2AX (AID 1224845; active = well fitted activation curve with a large enough effect in the signal ratio in the repeat runs, not every such curve was filed as active; the % refers to the signal ratio). In short, it runs like this:
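Wild-type CHO-K1 cells, plated overnight, exposed 3hr at 37C to 15 concentrations (0.76% DMSO final). Lysed, then HTRF anti-pH2AX (S139) cryptate and anti-H2AX-d2 antibodies, 24 hr room temperature; 665/620 nm emission read.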

A short description of assay [19]: qHTS assay to identify small molecule agonists of the hypoxia (HIF-1) signaling pathway (AID 1224846; active = well fitted activation curve with a large enough effect in the signal ratio in the repeat runs, not every such curve was filed as active; the % refers to the signal ratio). In short, it runs like this:
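HRE-bla ME-180 cells (beta-lactamase reporter under hypoxia response element) were plated at 2,000 cells/well in medium with 0.5% dialyzed FBS, rested 5 hrs, then given compounds in DMSO for 17 hrs at 37C, 5% CO2. Reporter induction was read with CCF4-AM FRET substrate.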

The nature of assay [20]: qHTS assay to identify small molecule agonists of the estrogen related receptor (ERR) signaling pathway from Tox21 library (AID 1224849; calls by dose curve; also: nearly all actives have a fitted effect of over 15% in size). The settings on record: ERR reporter cell line, ONE-Glo luciferase, 18 h. In short, it runs like this:
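ERR reporter cell line (NTP) seeded, rested 6 h at 37 C/5% CO2, then pinned with Tox21 compounds in DMSO. After 18 h at 37 C, ONE-Glo luciferase luminescence was read following 30 min at room temperature.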

Several values for one entry are separate records, joined by “and”; a condition that tells them apart may be missing. Equal entries are not always repeated. Results filed as inconclusive are left out. The source holds several records for some structures; these can differ, active in one and inactive in another. Activity calls are given as the source filed them. Unless noted, calls follow the shape of the dose curve; as a rule, active = well fitted curve in the direction sought with a large enough effect in the repeat runs; inconclusive = weak or mixed curves; inactive = no such curve, though single readings can be large; an effect the other way counts as inactive or inconclusive.
% is scaled to controls: 0 for no effect and ±100 for the full control effect.

With `Cc1cc(=O)oc2cc(O)ccc12`, the Potency result in assay [1], in assay [2], in assay [3], in assay [4], in assay [5] and in [6] was “inactive” in each case. Also, the Potency result in [7], in [8], in assay [9], in assay [10], in assay [12] and in assay [13] was “inactive” each time. Further, the Potency result in [14], in assay [15], in assay [16] and in assay [17] was “inactive” each time. For the same molecule, the max response in [11] was -14.5% (inactive) and -7.95% (inactive) and -6.84% (inactive).

Regarding `CCCc1cc(=O)[nH]c(=S)[nH]1`, the Potency entry in [1], in assay [2], in assay [18], in assay [3], in assay [4] and in assay [5] was “inactive” throughout. For the same molecule, the Potency entry in [6], in assay [7], in assay [8], in assay [9], in assay [10] and in assay [12] was “inactive” in each case. Also, the Potency entry in assay [13], in assay [15], in assay [16] and in assay [17] was “inactive” each time. In addition, the max response in [11] is 1.97% (inactive) and 2.41% (inactive) and 2.9% (inactive).

Consider `C/C=C/C=C/C(=O)O`, for which the Potency result in assay [1], in assay [2], in [18], in assay [3], in assay [4] and in [5] was “inactive” throughout. Moreover, the Potency result in [6], in [7], in [9], in assay [10], in assay [12] and in assay [13] was “inactive” in each case. The Potency entry in assay [15], in assay [16] and in assay [17] was “inactive” throughout. For the same molecule, the molecule was called inactive in [19]. In addition, the max response in assay [11] was 4.62% (inactive) and 7.49% (inactive).

For `NS(=O)(=O)c1cc2c(cc1Cl)NCNS2(=O)=O`, the Potency entry in [1], in assay [2], in [18], in [3], in assay [4] and in assay [5] was “inactive” in each case. Further, the Potency entry in [6], in assay [7], in assay [8], in assay [9], in assay [10] and in assay [12] was “inactive” throughout. Also, the Potency entry in assay [13], in [14], in assay [15], in assay [16] and in assay [17] was “inactive” throughout. Moreover, the activity change, positive = activation in assay [20] (at 42.5 µM (top of the series)) was -0.0876% (inactive); in [20] (at 92.4 µM (top of the series)), 0.0385% (inactive) and 5.11% (inactive). The max response in assay [11] is 0.173% (inactive) and -4.85% (inactive) and 1.86% (inactive).

As for `CN(N=O)C(=O)N[C@@H]1[C@@H](O)[C@H](O)[C@@H](CO)O[C@@H]1O`, the Potency entry in assay [1], in assay [2], in assay [18], in assay [3], in assay [4] and in assay [5] was “inactive” throughout. In addition, the Potency entry in assay [6], in assay [7], in [9], in assay [10], in assay [12] and in [13] was “inactive” throughout. Further, the Potency result in [15], in assay [16] and in assay [17] was “inactive” in each case. In [19], the outcome was inactive. Besides, the max response in assay [11] is 1.13% (inactive) and 4.9% (inactive) and 1.17% (inactive).

Turning to `CCCCC1(COC(=O)CCC(=O)O)C(=O)N(c2ccccc2)N(c2ccccc2)C1=O`, the Potency entry in [1], in assay [2], in assay [18], in [3], in assay [4] and in assay [5] was “inactive” each time. Also, the Potency entry in assay [6], in [7], in assay [8], in assay [9], in assay [10] and in assay [12] was “inactive” throughout. Also, the Potency result in assay [13], in assay [14], in assay [15], in assay [16] and in assay [17] was “inactive” in each case. For the same molecule, the activity change, positive = activation was -6.77% (inactive) in assay [20] (at 42.5 µM (top of the series)); 3.58% (inactive) and -11.1% (inactive) in assay [20] (at 92.4 µM (top of the series)). For the same molecule, in [11], the max response is 0.752% (inactive) and 12.4% (inactive) and 1.85% (inactive).

On to `CCCCCCCCCCCCCCCC[N+](C)(C)Cc1ccccc1`, for which the Potency result was “inactive and 44.4 µM (active)” in assay [2]; 117 µM (active) and 45.8 µM (active) and 49.2 µM (active) in [3]; 22.6 µM (active) and 15.8 µM (active) and 10.7 µM (active) in [4]; 7.14 µM (active) and 11.2 µM (active) and 3.38 µM (active) in assay [5]; 14.2 µM (active) and 12.5 µM (active) and 8.49 µM (active) in [7]; 50.5 µM (active) and 39.6 µM (active) and 23.9 µM (active) in [8]. For the same molecule, the Potency in [9] is 25.3 µM (active) and 28 µM (active); in assay [10] it was 63.6 µM (active) and 39.6 µM (active) and 23.9 µM (active); in assay [11] it was 4.5 µM (active) and 7.9 µM (active) and 3.01 µM (active); in [12] it was 50.5 µM (active) and 31.4 µM (active) and 21.3 µM (active); in assay [13], 50.5 µM (active) and 19.8 µM (active) and 23.9 µM (active); in assay [15] it was 25.3 µM (active) and 17.7 µM (active) and 19 µM (active). Besides, in [16], the Potency was 20.1 µM (active) and 14 µM (active) and 10.7 µM (active). Further, the Potency entry in assay [18], in assay [6] and in assay [17] was “inactive” in each case. Moreover, the activity change, positive = activation in assay [20] (at 42.5 µM (top of the series)) is -56.4% (inactive); in assay [20] (at 92.4 µM (top of the series)), -78.7% (inactive) and -80.7% (inactive).

Take `NC(=O)n1c(O)c(C(=O)c2cccs2)c2cc(Cl)ccc21`: the Potency entry in assay [1], in assay [2], in [3], in [4], in assay [5] and in assay [6] was “inactive” each time. Besides, the Potency entry in assay [7], in assay [9], in assay [10], in assay [12], in assay [13] and in [14] was “inactive” throughout. Moreover, the Potency result in [15] and in assay [16] was “inactive” each time. Besides, the max response in [11] was 3.23% (inactive).

In the case of `NS(=O)(=O)O`, the Potency result in [2], in assay [18], in [3], in assay [4], in assay [5] and in assay [6] was “inactive” in each case. Moreover, the Potency entry in assay [7], in assay [8], in assay [9], in assay [10], in assay [12] and in assay [13] was “inactive” throughout. Further, the Potency result in [15], in [16] and in assay [17] was “inactive” in each case. Moreover, in assay [19], the molecule was classed as inactive. Further, the max response in [11] was 0.202% (inactive) [middle of 4 runs].

For `Nc1ccc(O)c([N+](=O)[O-])c1`, the Potency result in assay [2], in assay [3], in assay [4], in assay [6], in assay [7] and in assay [9] was “inactive” throughout. Also, the Potency entry in [10], in assay [12], in [13], in [14], in [15] and in assay [16] was “inactive” each time. Also, the result in assay [19] was inactive. In assay [20] (at 92.4 µM (top of the series)), the activity change, positive = activation is 60.3% (active).

The record behind these values is PubChem BioAssay (Tox21).
